Our source for the growth inhibition values is the supplement of paper PMC8253809.

Molecules are shown by their SMILES. “And” between values parts separate entries of the source, which are not always exact repeats. Identical values can stand only once.

One experiment deals with DIPGX9 (diffuse intrinsic pontine glioma line). The experiment is described as follows: growth inhibition (% activity, log2 RLU normalised to DMSO / staurosporine); higher = more growth inhibition. As to conditions: 33 µM. The method, boiled down: (§1)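 The growth-inhibition value is the median over replicates. pHGG cell lines and H9-derived neural stem cells on Geltrex-coated 384-well plates received approved drugs by pin tool at a single final concentration of about 33 μM, in triplicate, for 7 days at 37 °C, 5% CO2. CellTiter-Glo luminescence was log2-transformed and normalised per plate to % activity between solvent and positive control wells.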
Consider `Cc1onc(-c2ccccc2)c1-c1ccc(S(N)(=O)=O)cc1`, for which the growth inhibition was 0.672%.
For the compound `C#C[C@]1(O)CC[C@H]2[C@@H]3CCC4=CC(=O)CC[C@@H]4[C@H]3CC[C@@]21C`, the growth inhibition stood at 2.42%.
Take `N=C(N)c1ccc(N=NNc2ccc(C(=N)N)cc2)cc1`: the growth inhibition is -1.13%.
For the compound `O[C@@H]1CO[C@H]2[C@@H]1OC[C@@H]2O`, the growth inhibition is -0.699%.
On to `CC[C@H]1OC(=O)[C@H](C)[C@@H](O[C@H]2C[C@@](C)(OC)[C@@H](O)[C@H](C)O2)[C@H](C)[C@@H](O[C@@H]2O[C@H](C)C[C@H](N(C)C)[C@H]2O)[C@](C)(O)C[C@@H](C)[C@@H]2N[C@@H](COCCOC)O[C@H]([C@H]2C)[C@]1(C)O`, for which the growth inhibition is -0.804%.
For the compound `CC(C)NCC(O)COc1cccc2ccccc12` (stereo not given), the growth inhibition was determined as 1.12%.
On to `N#CC1(c2ccc(NC(=O)c3cccnc3NCc3ccncc3)cc2)CCCC1`, for which the growth inhibition is 3.39%.
On to `Clc1ccc2c(c1)C(N1CCNCC1)=Nc1ccccc1O2`, for which the growth inhibition was determined as 1.29%.
Consider `C=C1CCC(O)CC1=CC=C1CCCC2(C)C1CCC2C(C)CCCC(C)(C)O` (stereo not given), for which the growth inhibition is -0.221%.
On to `CC(=O)Oc1cc(C(F)(F)F)ccc1C(=O)O`, for which the growth inhibition is -0.552%.
On to `O=c1ccc2ccccc2o1`, for which the growth inhibition came out at 2.02%.
For `Cc1c(O)c(=O)ccn1C`, the growth inhibition worked out at 1.03%.
Regarding `CN(C)CCC=C1c2ccccc2CCc2ccccc21`, the growth inhibition came out at 1.79%.
On the same count and under the same terms, the result for `CC(C)(C(=O)O)c1ccc(C(O)CCCN2CCC(C(O)(c3ccccc3)c3ccccc3)CC2)cc1` (stereo not given) reads 0.223%.
For the compound `C[C@@H](O)[C@H]1C(=O)N2C(C(=O)OCOC(=O)C(C)(C)C)=C(SC3CN(C4=NCCS4)C3)[C@H](C)[C@H]12`, the growth inhibition came to 0.809%.
With `Cc1c(Nc2ncccc2C(=O)O)cccc1C(F)(F)F`, the growth inhibition turned out to be 1.64%.
With `CCCCCCCN(CC)CCCC(O)c1ccc(NS(C)(=O)=O)cc1` (stereo not given), the growth inhibition is 1.97%.
As to `COc1ccccc1N1CCN(CCCNc2cc(=O)n(C)c(=O)n2C)CC1`, the growth inhibition came to 0.0185%.
For `Cc1ncc([N+](=O)[O-])n1CC(C)O` (stereo not given), the growth inhibition was determined as 0.505%.
`CC[C@H]1OC(=O)[C@H](C)[C@@H](O[C@H]2C[C@@](C)(OC)[C@@H](O)[C@H](C)O2)[C@H](C)[C@@H](O[C@@H]2O[C@H](C)C[C@H](N(C)C)[C@H]2O)[C@](C)(O)C[C@@H](C)/C(=N\OCOCCOC)[C@H](C)[C@@H](O)[C@]1(C)O`: the growth inhibition worked out at 1.56%.
On to `N=S(=O)(O)Cc1noc2ccccc12`, for which the growth inhibition is -1.19%.

The subject of another experiment is HGGX39 (paediatric high-grade glioma line). The experiment is described as above. As to conditions: 33 µM. An outline of the steps: as §1
With `O=C(O)c1cccnc1Nc1cccc(C(F)(F)F)c1`, the growth inhibition stood at 1.81%.
For `C=C(c1ccc(C(=O)O)cc1)c1cc2c(cc1C)C(C)(C)CCC2(C)C`, the growth inhibition amounted to 12.4%.
Same read-out and setting: the result for `CC1(C)S[C@@H]2[C@H](NC(=O)Cc3ccccc3)C(=O)N2[C@H]1C(=O)O` reads 2.76%; that for `Cc1cn(C2C=CC(CO)O2)c(=O)[nH]c1=O` (stereo not given), -0.264%; that for `CC(C)(C)C(=O)C(Oc1ccc(Cl)cc1)n1ccnc1` (stereo not given), 5.9%.
As for `Cc1ccc(S(=O)(=O)NC(=O)NN2CCCCCC2)cc1`, the growth inhibition is 0.24%.
With `Cc1cc(C2CCCCC2)n(O)c(=O)c1`, the growth inhibition was 8.59% and 9.1%.
Turning to `OCCOCCN1CCN(C(c2ccccc2)c2ccc(Cl)cc2)CC1` (stereo not given), the growth inhibition was found to be 2.86%.
On to `Oc1c(Br)cc(Br)c2cccnc12`, for which the growth inhibition stood at 2.61%.
As to `COC(=O)C1=CO[C@@H](O[C@@H]2O[C@H](CO)[C@@H](O)[C@H](O)[C@H]2O)[C@@H]2C(CO)=CC[C@H]12`, the growth inhibition is 0.266%.
Regarding `CCn1cc(C(=O)O)c(=O)c2ccc(C)nc21`, the growth inhibition is -0.871%.
Take `CCOC(=O)c1ccc(N)cc1`: the growth inhibition is -1.05%.
In the case of `CCCN1CCCC[C@H]1C(=O)Nc1c(C)cccc1C`, the growth inhibition was 2.25%.
Consider `CC(C)[C@H]1CC[C@H](C(=O)N[C@H](Cc2ccccc2)C(=O)O)CC1`, for which the growth inhibition came out at 1.32%.
Take `NS(=O)(=O)c1cc2c(cc1Cl)NC(C(Cl)Cl)NS2(=O)=O` (stereo not given): the growth inhibition was 4.4%.
As for `COc1cc2c(cc1OC)CC(=O)N(CCCN(C)C[C@H]1Cc3cc(OC)c(OC)cc31)CC2`, the growth inhibition is 2.26%.
Consider `CCCc1nc(C)c2c(=O)nc(-c3cc(S(=O)(=O)N4CCN(CC)CC4)ccc3OCC)[nH]n12`, for which the growth inhibition was determined as 1.97%.
With `CCC(C)n1ncn(-c2ccc(N3CCN(c4ccc(OCC5COC(Cn6cncn6)(c6ccc(Cl)cc6Cl)O5)cc4)CC3)cc2)c1=O` (stereo not given), the growth inhibition was found to be 4.33%.
Take `Cc1onc(-c2ccccc2)c1-c1ccc(S(N)(=O)=O)cc1`: the growth inhibition is 3.67%.
Take `C#C[C@]1(O)CC[C@H]2[C@@H]3CCC4=CC(=O)CC[C@@H]4[C@H]3CC[C@@]21C`: the growth inhibition is 4.07%.
Turning to `N=C(N)c1ccc(N=NNc2ccc(C(=N)N)cc2)cc1`, the growth inhibition was determined as 7.13%.
As to `O[C@@H]1CO[C@H]2[C@@H]1OC[C@@H]2O`, the growth inhibition came out at 0.692%.
Turning to `CC[C@H]1OC(=O)[C@H](C)[C@@H](O[C@H]2C[C@@](C)(OC)[C@@H](O)[C@H](C)O2)[C@H](C)[C@@H](O[C@@H]2O[C@H](C)C[C@H](N(C)C)[C@H]2O)[C@](C)(O)C[C@@H](C)[C@@H]2N[C@@H](COCCOC)O[C@H]([C@H]2C)[C@]1(C)O`, the growth inhibition was -0.699%.
Same read-out and setting: the value for `CC(C)NCC(O)COc1cccc2ccccc12` (stereo not given) was 0.98%.
For `N#CC1(c2ccc(NC(=O)c3cccnc3NCc3ccncc3)cc2)CCCC1`, the growth inhibition was 8.17%.
For the compound `Clc1ccc2c(c1)C(N1CCNCC1)=Nc1ccccc1O2`, the growth inhibition was determined as 4.43%.
With `C=C1CCC(O)CC1=CC=C1CCCC2(C)C1CCC2C(C)CCCC(C)(C)O` (stereo not given), the growth inhibition turned out to be 3.14%.
On to `CC(=O)Oc1cc(C(F)(F)F)ccc1C(=O)O`, for which the growth inhibition was -0.882%.
For the compound `O=c1ccc2ccccc2o1`, the growth inhibition was determined as 1.94%.
As for `Cc1c(O)c(=O)ccn1C`, the growth inhibition came out at 0.26%.
In the case of `CN(C)CCC=C1c2ccccc2CCc2ccccc21`, the growth inhibition was 5.11%.
In the case of `CC(C)(C(=O)O)c1ccc(C(O)CCCN2CCC(C(O)(c3ccccc3)c3ccccc3)CC2)cc1` (stereo not given), the growth inhibition was found to be 2.4%.
For `C[C@@H](O)[C@H]1C(=O)N2C(C(=O)OCOC(=O)C(C)(C)C)=C(SC3CN(C4=NCCS4)C3)[C@H](C)[C@H]12`, the growth inhibition turned out to be 1.15%.
`Cc1c(Nc2ncccc2C(=O)O)cccc1C(F)(F)F`: the growth inhibition was found to be 1.78%.
For the compound `CCCCCCCN(CC)CCCC(O)c1ccc(NS(C)(=O)=O)cc1` (stereo not given), the growth inhibition came out at 2.78%.
For `COc1ccccc1N1CCN(CCCNc2cc(=O)n(C)c(=O)n2C)CC1`, the growth inhibition was found to be 0.367%.
Still for that read-out and setting: the result for `Cc1ncc([N+](=O)[O-])n1CC(C)O` (stereo not given) reads -1.86%.
As to `CC[C@H]1OC(=O)[C@H](C)[C@@H](O[C@H]2C[C@@](C)(OC)[C@@H](O)[C@H](C)O2)[C@H](C)[C@@H](O[C@@H]2O[C@H](C)C[C@H](N(C)C)[C@H]2O)[C@](C)(O)C[C@@H](C)/C(=N\OCOCCOC)[C@H](C)[C@@H](O)[C@]1(C)O`, the growth inhibition was determined as 1.63%.
As to `N=S(=O)(O)Cc1noc2ccccc12`, the growth inhibition is -0.682%.
